Assay results as given in the supplement of paper PMC12669032.
Values without a mark were called inactive.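 How the source made its calls: active = AUC reduced over 20% with Padj below 0.05 in at least 2 of 3 replicates; inactive = otherwise.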

Tests used:
Experiment in all cases: growth AUC relative to DMSO control (median of replicates) (fraction); higher = more growth (less inhibition), active = hit call of the paper
Settings in all cases: 20 µM; 24 h
Akkermansia muciniphila = tested on: Akkermansia muciniphila
Procedure, shortened: (§1)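 Area under the growth curve was normalised to the plate median of solvent-only wells, or to row and column medians on the industrial chemical plate. Growth curves came from anaerobic gut bacterial monocultures in mGAM at 37 °C, seeded at OD600 0.05 with 20 µM compound (1% DMSO), and read at OD600 hourly for 24 h with the minimum OD set to 0. The value is the median of three biological replicates grown on separate days.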

Bacteroides caccae = tested on: Bacteroides caccae
Procedure, shortened: as §1

Bacteroides clarus = tested on: Bacteroides clarus
Procedure, shortened: as §1

Bacteroides dorei = tested on: Bacteroides dorei
Procedure, shortened: as §1

Bacteroides stercoris = tested on: Bacteroides stercoris
Procedure, shortened: as §1

[1] = tested on: Bacteroides thetaiotaomicron
Procedure, shortened: as §1

Bacteroides uniformis = tested on: Bacteroides uniformis
Procedure, shortened: as §1

[2] = tested on: Bifidobacterium longum subsp. longum
Procedure, shortened: as §1

Clostridium difficile = tested on: Clostridium difficile
Procedure, shortened: as §1

Collinsella aerofaciens = tested on: Collinsella aerofaciens
Procedure, shortened: as §1

Structure (SMILES)	growth AUC (Akkermansia muciniphila)	growth AUC (Bacteroides caccae)	growth AUC (Bacteroides clarus)	growth AUC (Bacteroides dorei)	growth AUC (Bacteroides stercoris)	growth AUC [1]	growth AUC (Bacteroides uniformis)	growth AUC [2]	growth AUC (Clostridium difficile)	growth AUC (Collinsella aerofaciens)
CC(C)N(C(=O)CS(=O)(=O)[O-])c1ccc(F)cc1.[Na+]	0.977	1.02	0.979	0.984	0.966	0.948	1.04	0.944	1.05	0.957
CNC(=O)Sc1ccc(OS(C)(=O)=O)cc1	0.955	1.02	0.858	0.925	0.77	0.848	0.953	0.847	0.96	1.01
COC(=O)Nc1ccc(Cl)c(Cl)c1	0.817	0.99	0.96	0.969	0.95	0.966	0.966	0.84	0.978	1.02
COC(=O)C(C)Oc1cc(Cl)c(Cl)cc1Cl (stereo not given)	0.978	0.982	1	1.04	1.22	0.982	0.978	1.03	1.03	0.982
O=C1NCCN1	1.15	1.02	1.02	1.06	1.18	1.02	0.978	1.04	0.993	1.02
COc1nc(C)nc(NC(=O)NS(=O)(=O)c2ccccc2OCCCl)n1	1.06	1.09	1.01	1.02	1.02	0.985	1.01	1	0.998	0.993
C/C=C/C=C/CCCCCCCO	0.879	1.03	0.982	1.02	1.07	0.969	1	1.01	0.984	1.02
O=C(O)COc1cccc(Cl)c1Cl	0.919	0.947	0.971	0.962	1.02	0.993	0.997	0.989	1	0.992
CCCCCCCCc1c(CC)nc2ncnn2c1N	1.05	1.03	0.991	0.989	0.953	0.97	0.973	0.995	0.972	0.926
COC(=O)c1ccc(C(=O)OC)cc1	0.99	0.964	0.978	1.01	1.02	0.991	0.972	0.993	1.01	1.01
CCCCCCCC/C=C\CCCCCCCCCCCCC	0.969	0.961	0.982	1.05	0.986	0.995	0.997	0.964	1.05	1.02
CCOc1ccc(C2(C(=O)OC(C#N)c3cccc(Oc4ccccc4)c3)CC2(Cl)Cl)cc1 (stereo not given)	1.08	0.968	1.02	0.94	1.04	0.993	0.957	0.911	1.01	0.982
CCOCCc1ccc(OCCNc2ncnc(CC)c2Cl)c(C)c1C	0.937	0.929	0.883	0.942	0.975	0.915	0.887	0.923	0.998	0.94
O=C(Nc1ccc(Cl)cc1C(O)c1ccccc1)c1ccncc1 (stereo not given)	1.04	0.985	0.946	1.01	0.878	0.97	0.987	1.01	0.982	0.994
CCNc1nc(NC(C)CC)nc(OC)n1 (stereo not given)	1.08	1.02	1	1.02	1.29	0.977	0.979	0.986	1.03	1.13
CCOC(=O)C(C)N(C(=O)c1ccccc1)c1ccc(Cl)c(Cl)c1 (stereo not given)	1.07	0.975	0.948	0.963	1.13	0.922	0.89	0.945	1.01	1.02
CCOC(=O)Cc1[nH]nc2ccc(Cl)cc12	0.921	1.01	1.01	0.996	1.15	1.01	1.01	0.989	1	0.969
CCOC(=O)C1=NOC(c2ccccc2)(c2ccccc2)C1	0.86	1.03	0.971	0.995	0.979	0.926	0.932	0.966	0.974	0.993
COc1nc(N)nc(C(F)(F)F)n1	0.945	0.985	0.992	1.01	0.988	0.985	1.01	1.04	1.03	1.02
CCOCCOC(=O)C(C)Oc1ccc(Oc2ncc(C(F)(F)F)cc2Cl)cc1 (stereo not given)	1.02	0.955	0.968	0.948	0.903	0.998	0.903	1.01	1.01	1.03
CCCCN(C)C(=O)Nc1ccc(Cl)c(Cl)c1	0.739	0.886	0.952	0.97	1.16	0.899	0.864	0.951	0.943	1
O=C(Oc1ccccc1)n1c(C(F)(F)F)nc2cc(Cl)c(Cl)cc21	0.177 (active)	0.215 (active)	0.121 (active)	0.236 (active)	0.0063 (active)	0.0816 (active)	0.0127 (active)	0.891	0.561 (active)	0.958
CSC(=O)c1cccc2nnsc12	0.851	1.04	0.997	0.978	1.07	0.961	1	1.04	1	1.01
COc1cc(OC)nc(NC(=O)NS(=O)(=O)c2c(-c3nnn(C)n3)cnn2C)n1	1.13	0.99	1	0.94	1.08	1.01	1	1.01	0.961	0.978
Oc1ccccc1O	0.968	1.02	1.03	1	1	1.03	1.04	0.911	1.01	1.01
CC1=C(c2ccccc2)C(=O)N(C(C)(C)c2cc(Cl)cc(Cl)c2)CO1	1.11	0.962	0.925	0.981	0.895	0.93	0.917	0.956	1.02	0.965
CCOCN(C(=O)C(=O)O)c1c(C)cccc1CC	0.978	1.01	0.989	1.02	1.02	1.01	1.01	1.01	0.986	1.02
c1ccc2c(c1)-c1cccc3c1c-2cc1ccccc13	0.981	1.05	1.03	1.04	1.08	1.02	1.03	1.06	1.02	1.01
CN(C)C(=O)Nc1ccccc1	0.854	1.03	0.981	1	1.07	0.994	0.978	1.01	1.01	0.984
